According to PubChem BioAssay AID1159580 (chemical genetic matrix, 2015):
Out of some 5,500 compounds screened, about 2,000 (36%) were called active. Inconclusive results (about 18%) are left out. Cut-off read from the data, not from the text of the source: active = normalized growth mostly below about 0.91 (no sharp cut-off); inconclusive = no clear call, values can overlap the other calls; inactive = mostly above about 0.92. The list shows a part of the results.

Experiment: chemical genetic growth profiling, strain panel (AID 1159580);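 note: tested at 20 µM; growth read once vehicle control cultures reached saturation at 30 °C; 1 = growth at the plate median or of vehicle wells; lower values mean less growth of the strain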
Details: S. cerevisiae deletion strains, growth OD
[1] = locus YAL021C, strain ccr4, stronger effect = lower value
[2] = locus YAL026C, strain drs2, stronger effect = lower value
[3] = locus YAL030W, strain snc1, stronger effect = lower value
[4] = locus YBL061C, strain skt5, stronger effect = lower value
[5] = locus YBR009C, strain hhf1, stronger effect = lower value
[6] = locus YBR023C, strain chs3, stronger effect = lower value
[7] = locus YBR171W, strain sec66, stronger effect = lower value
[8] = locus YBR231C, strain swc5, stronger effect = lower value
[9] = locus YBR279W, strain paf1, stronger effect = lower value
[10] = locus YCL011C, strain gbp2, stronger effect = lower value
[11] = locus YCL016C, strain dcc1, stronger effect = lower value
[12] = locus YCL061C, strain MRC1, stronger effect = lower value
[13] = locus YCL069W, strain vba3, stronger effect = lower value
[14] = locus YCR088W, strain abp1, stronger effect = lower value
[15] = locus YDL005C, strain med2, stronger effect = lower value
[16] = locus YDL040C, strain nat1, stronger effect = lower value
[17] = locus YDR001C, strain nth1, stronger effect = lower value
[18] = locus YDR069C, strain doa4, stronger effect = lower value
[19] = locus YDR137W, strain rgp1, stronger effect = lower value
[20] = locus YDR159W, strain sac3, stronger effect = lower value
[21] = locus YDR297W, strain sur2, stronger effect = lower value
[22] = locus YDR334W, strain swr1, stronger effect = lower value
[23] = locus YDR335W, strain msn5, stronger effect = lower value
[24] = locus YDR392W, strain spt3, stronger effect = lower value
[25] = locus YEL003W, strain gim4, stronger effect = lower value
[26] = locus YEL037C, strain rad23, stronger effect = lower value
[27] = locus YEL061C, strain CIN8 (second series), stronger effect = lower value
[28] = locus YER015W, strain faa2, stronger effect = lower value
[29] = locus YER016W, strain bim1, stronger effect = lower value
[30] = locus YER111C, strain swi4, stronger effect = lower value
[31] = locus YER155C, strain BEM2 (second series), stronger effect = lower value
[32] = locus YFR010W, strain ubp6, stronger effect = lower value
[33] = locus YGL167C, strain pmr1, stronger effect = lower value
[34] = locus YGL173C, strain kem1, stronger effect = lower value
[35] = locus YGL227W, strain vid30, stronger effect = lower value
[36] = locus YGL240W, strain doc1, stronger effect = lower value
[37] = locus YGL253W, strain hxk2, stronger effect = lower value
[38] = locus YHR013C, strain ard1, stronger effect = lower value
[39] = locus YHR027C, strain rpn1, stronger effect = lower value
[40] = locus YHR030C, strain SLT2, stronger effect = lower value
[41] = locus YHR079C, strain IRE1, stronger effect = lower value
[42] = locus YHR142W, strain chs7, stronger effect = lower value
[43] = locus YJL092W, strain hpr5, stronger effect = lower value
[44] = locus YJL095W, strain BCK1 (second series), stronger effect = lower value
[45] = locus YJL095W, strain BCK1, stronger effect = lower value
[46] = locus YJL115W, strain asf1, stronger effect = lower value
[47] = locus YJL129C, strain trk1, stronger effect = lower value
[48] = locus YJL154C, strain vps35, stronger effect = lower value
[49] = locus YJL164C, strain tpk1, stronger effect = lower value
[50] = locus YJL166W, strain qcr8, stronger effect = lower value
[51] = locus YJR066W, strain TOR1, stronger effect = lower value
[52] = locus YKL160W, strain elf1, stronger effect = lower value
[53] = locus YKR026C, strain gcn3, stronger effect = lower value
[54] = locus YKR091W, strain srl3, stronger effect = lower value
[55] = locus YLL001W, strain dnm1, stronger effect = lower value
[56] = locus YLL026W, stronger effect = lower value
[57] = locus YLL041C, strain sdh2, stronger effect = lower value
[58] = locus YLR027C, strain aat2, stronger effect = lower value
[59] = locus YLR113W, strain HOG1, stronger effect = lower value
[60] = locus YLR221C, strain rsa3, stronger effect = lower value
[61] = locus YLR258W, strain gsy2, stronger effect = lower value
[62] = locus YLR262C, strain YPT6 (second series), stronger effect = lower value
[63] = locus YLR320W, strain mms22, stronger effect = lower value
[64] = locus YLR342W, strain FKS1, stronger effect = lower value
[65] = locus YLR357W, strain rsc2, stronger effect = lower value
[66] = locus YLR370C, strain arc18, stronger effect = lower value
[67] = locus YLR384C, strain iki3, stronger effect = lower value
[68] = locus YML120C, strain ndi1, stronger effect = lower value
[69] = locus YMR058W, strain fet3, stronger effect = lower value
[70] = locus YMR125W, strain sto1, stronger effect = lower value
[71] = locus YMR129W, stronger effect = lower value
[72] = locus YMR205C, strain PFK2, stronger effect = lower value
[73] = locus YMR231W, strain pep5, stronger effect = lower value
[74] = locus YNL071W, strain lat1, stronger effect = lower value
[75] = locus YNL183C, strain NPR1, stronger effect = lower value
[76] = locus YNL209W, strain ssb2, stronger effect = lower value
[77] = locus YNL248C, strain rpa49, stronger effect = lower value
[78] = locus YNL322C, strain KRE1 (second series), stronger effect = lower value
[79] = locus YNR049C, strain mso1, stronger effect = lower value
[80] = locus YOR001W, strain rrp6, stronger effect = lower value
[81] = locus YOR070C, strain gyp1, stronger effect = lower value
[82] = locus YOR080W, strain dia2, stronger effect = lower value
[83] = locus YOR083W, strain WHI5, stronger effect = lower value
[84] = locus YOR106W, strain vam3, stronger effect = lower value
[85] = locus YOR231W, strain MKK1, stronger effect = lower value
[86] = locus YOR265W, strain rbl2, stronger effect = lower value
[87] = locus YOR270C, strain vph1, stronger effect = lower value
[88] = locus YOR290C, strain snf2, stronger effect = lower value
[89] = locus YPL051W, strain arl3, stronger effect = lower value
[90] = locus YPL078C, strain atp4, stronger effect = lower value
[91] = locus YPL106C, strain sse1, stronger effect = lower value
[92] = locus YPL240C, strain hsp82, stronger effect = lower value
[93] = locus YPL256C, strain CLN2, stronger effect = lower value

Measured: normalized growth

c1ccc2sc(C3(N4CCCCC4)CCCCC3)cc2c1
inactive: locus YAL013W, strain DEP1, stronger effect = lower value 0.964 | locus YAL040C, strain CLN3, stronger effect = lower value 1.01 | locus YCL061C, strain MRC1 (second series), stronger effect = lower value 0.995 | locus YDR150W, strain NUM1, stronger effect = lower value 1 | locus YDR363W, strain ESC2, stronger effect = lower value 0.937 | locus YER002W, strain NOP16, stronger effect = lower value 1.01 | locus YGR078C, strain PAC10, stronger effect = lower value 0.983 | locus YGR229C, strain SMI1, stronger effect = lower value 0.93 | locus YMR263W, strain SAP30, stronger effect = lower value 1 | locus YMR307W, strain GAS1, stronger effect = lower value 0.976 | locus YNL128W, strain TEP1, stronger effect = lower value 0.988 | locus YNL153C, strain GIM3, stronger effect = lower value 1.01 | locus YNL175C, strain NOP13, stronger effect = lower value 1.03 | locus YNL197C, strain WHI3, stronger effect = lower value 0.986 | locus YNL224C, strain SQS1, stronger effect = lower value 1 | locus YOR083W, strain WHI5 (second series), stronger effect = lower value 1.04 | locus YPL055C, strain LGE1, stronger effect = lower value 0.907

COc1cc(O)c(C(=O)/C=C/c2ccc(O)c(OC)c2)c(OC)c1
active: [2] 0.896 | [24] 0.532 | [25] 0.82 | [31] 0.83 | [32] 0.899 | [37] 0.877 | [49] 0.889 | [69] 0.812 | [74] 0.877
inactive: [1] 0.948 | [3] 0.972 | [4] 0.983 | [5] 0.948 | [6] 0.979 | [7] 0.971 | [8] 0.951 | [9] 0.989 | [10] 0.947 | [11] 0.981 | [12] 0.984 | [13] 0.972 | [14] 0.976 | [15] 0.976 | [16] 0.975 | [17] 0.98 | [18] 0.907 | [19] 0.947 | [20] 0.941 | locus YDR195W, strain ref2 0.972 | [21] 0.975 | [22] 0.936 | [23] 0.973 | [26] 0.949 | [27] 0.977 | [28] 0.973 | [29] 0.981 | [30] 0.965 | [33] 0.975 | [34] 0.962 | [35] 0.987 | [36] 0.928 | [38] 0.902 | [39] 0.965 | [40] 0.96 | [41] 0.973 | [42] 0.923 | [43] 0.961 | [44] 0.979 | [45] 0.982 | [46] 0.969 | [47] 0.965 | [48] 0.987 | [50] 0.94 | locus YJL187C, strain SWE1, stronger effect = lower value 0.979 | [51] 0.926 | [52] 0.968 | [53] 0.977 | [54] 0.985 | [55] 0.984 | [56] 0.972 | [57] 0.961 | [58] 0.928 | [59] 0.967 | [60] 0.908 | [61] 0.961 | [62] 0.884 | [63] 0.947 | [64] 0.961 | [65] 0.983 | [66] 0.977 | [67] 0.992 | [68] 0.975 | [70] 0.899 | [71] 0.981 | [72] 0.988 | [73] 0.942 | [75] 0.955 | [76] 0.986 | [77] 0.906 | [78] 0.985 | [79] 0.977 | [80] 0.922 | [81] 0.962 | [82] 0.986 | [83] 0.98 | [84] 0.896 | [85] 0.967 | [86] 0.965 | [87] 0.845 | [88] 0.939 | [89] 0.928 | [90] 0.972 | [91] 0.911 | [92] 0.976 | [93] 0.928

COc1cc(/C=C/C(=O)/C=C(O)/C=C/c2ccc(O)c(OC)c2)ccc1O
active: [1] 0.0789 | [2] 0.118 | [3] 0.157 | [4] 0.175 | [5] 0.149 | [6] 0.172 | [7] 0.132 | [8] 0.091 | [9] 0.307 | [10] 0.184 | [11] 0.4 | [12] 0.216 | [13] 0.224 | [14] 0.265 | [15] 0.089 | [16] 0.0875 | [17] 0.249 | [18] 0.0822 | [19] 0.149 | [20] 0.112 | locus YDR195W, strain ref2 0.156 | [21] 0.187 | [22] 0.109 | [23] 0.0992 | [24] 0.14 | [25] 0.0989 | [26] 0.155 | [27] 0.243 | [28] 0.119 | [29] 0.396 | [30] 0.094 | [31] 0.242 | [32] 0.187 | [33] 0.177 | [34] 0.107 | [35] 0.507 | [36] 0.399 | [37] 0.224 | [38] 0.178 | [39] 0.0816 | [40] 0.653 | [41] 0.574 | [42] 0.0884 | [43] 0.222 | [44] 0.0924 | [45] 0.546 | [46] 0.313 | [47] 0.108 | [48] 0.251 | [49] 0.143 | [50] 0.0762 | [52] 0.433 | [53] 0.229 | [54] 0.304 | [55] 0.212 | [56] 0.131 | [57] 0.0974 | [58] 0.161 | [59] 0.227 | [60] 0.204 | [61] 0.17 | [62] 0.142 | [63] 0.163 | [64] 0.173 | [65] 0.34 | [66] 0.171 | [67] 0.155 | [68] 0.115 | [69] 0.0838 | [70] 0.16 | [71] 0.276 | [72] 0.134 | [73] 0.134 | [74] 0.269 | [75] 0.761 | [76] 0.0983 | [77] 0.443 | [78] 0.16 | [79] 0.175 | [80] 0.139 | [81] 0.416 | [82] 0.0852 | [83] 0.203 | [84] 0.0922 | [85] 0.575 | [86] 0.159 | [87] 0.115 | [88] 0.101 | [89] 0.118 | [90] 0.182 | [91] 0.251 | [92] 0.294 | [93] 0.494
inactive: [51] 0.828
